Laboratory results from PubChem BioAssay (NCI).
Compounds without any hit were thinned out: in the full panel of roughly 83,000, 20% have a hit.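 96-well plates, one dose, 48 hours. Percent growth reported; active if below 10.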 The source made the active and inactive calls.

How the values were obtained:
Test in all cases: NCI-60 one-dose screen, 48 h (100 = growth as untreated, 0 = no growth, -100 = all killed)
Details in all cases: 10 µM unless noted
SK-MEL-2 melanoma = tested on: SK-MEL-2 melanoma
EKVX NSCLC = tested on: EKVX NSCLC
SN12C renal = tested on: SN12C renal
UO-31 renal = tested on: UO-31 renal
TK-10 renal = tested on: TK-10 renal
ACHN renal = tested on: ACHN renal
A498 renal = tested on: A498 renal
MOLT-4 leukemia = tested on: MOLT-4 leukemia
CAKI-1 renal = tested on: CAKI-1 renal
CCRF-CEM leukemia = tested on: CCRF-CEM leukemia

Measured: growth

COc1cccc(C2CC(=O)Nc3cc4c(cc32)OCO4)c1OC (configuration not stated)
inactive: SK-MEL-2 melanoma 88.3% | EKVX NSCLC 110% | SN12C renal 103% | UO-31 renal 72.4% | TK-10 renal 87% | ACHN renal 91.8% | A498 renal 77.6% | MOLT-4 leukemia 87.1%

O=S(=O)(Nc1ccc(Cl)c(Cl)c1)c1ccc(-c2cnc(C3CC3)o2)cc1
inactive: SK-MEL-2 melanoma 37.4% | EKVX NSCLC 33.8% | SN12C renal 41.2% | UO-31 renal 44% | TK-10 renal 51.3% | ACHN renal 45.1% | CAKI-1 renal 35.9% | CCRF-CEM leukemia 18.9% | MOLT-4 leukemia 32.4%

Cc1ccccc1-c1cc(-c2ccc(Br)s2)[nH]c(=O)c1C#N
inactive: SK-MEL-2 melanoma 113% | EKVX NSCLC 85.6% | SN12C renal 102% | UO-31 renal 83.3% | TK-10 renal 109% | ACHN renal 101% | CAKI-1 renal 88.1% | CCRF-CEM leukemia 106% | MOLT-4 leukemia 92.7%

COc1cc(CNCCN2C(=O)c3ccc4c5c(ccc(c35)C2=O)C(=O)N(CCNCc2cc(OC)c(OC)c(OC)c2)C4=O)cc(OC)c1OC
active: SK-MEL-2 melanoma -82.3% | EKVX NSCLC -42% | SN12C renal -87.7% | UO-31 renal -70.2% | TK-10 renal -87.1% | ACHN renal -92.2% | A498 renal -92.7% | CCRF-CEM leukemia -20.7% | MOLT-4 leukemia -4.82%

COC(=O)c1c2c(c(C)[n+]([O-])c1C)C(=O)C(NCc1ccc(O)cc1)=CC2=O
active: SK-MEL-2 melanoma -12.5% | EKVX NSCLC -34.5% | SN12C renal -89.9% | UO-31 renal 6.95% | ACHN renal 8.06% | CAKI-1 renal 7.36% | CCRF-CEM leukemia 6.08% | MOLT-4 leukemia -1.35%
inactive: TK-10 renal 74.1%

COC(=O)c1c2c(c(C)[n+]([O-])c1C)C(=O)C=C(NCc1cccc(OC)c1)C2=O
active: SK-MEL-2 melanoma -64.6% | EKVX NSCLC -68.7% | SN12C renal -93.4% | UO-31 renal -62.5% | TK-10 renal 4.5% | ACHN renal -81.5% | CAKI-1 renal -32.6% | CCRF-CEM leukemia -17.1% | MOLT-4 leukemia -45.9%

CCCCCCCC/C=C\CCCCCCCCOc1cccc(CC(=O)NCC[N+]2(C)CCCCC2)c1
inactive: SK-MEL-2 melanoma 91.8% | EKVX NSCLC 78.7% | SN12C renal 47.8% | UO-31 renal 86.8% | TK-10 renal 76.8% | ACHN renal 94.7% | CAKI-1 renal 70.3% | CCRF-CEM leukemia 38.5% | MOLT-4 leukemia 57%

O=C1/C(=C/c2ccc([N+](=O)[O-])cc2)Oc2ccc(O)cc21
active: CAKI-1 renal 5.52%
inactive: SK-MEL-2 melanoma 104% | EKVX NSCLC 91.9% | SN12C renal 85.8% | UO-31 renal 70.4% | TK-10 renal 17.8% | ACHN renal 82.3% | CCRF-CEM leukemia 72.5% | MOLT-4 leukemia 18.7%

Cl.Fc1c[c-]c(-c2ccccn2)c(F)c1.[Pt].c1ccc([PH+](CC[PH+](c2ccccc2)c2ccccc2)c2ccccc2)cc1
active: SK-MEL-2 melanoma -76.8% | EKVX NSCLC -99.2% | SN12C renal -75.8% | UO-31 renal -92.4% | TK-10 renal -83.7% | ACHN renal -97.9% | CAKI-1 renal -83.5% | CCRF-CEM leukemia -43% | MOLT-4 leukemia -26.8%

O=c1oc2ccccc2cc1-c1csc(N/N=C/c2cc3ccccc3nc2Cl)n1
inactive: SK-MEL-2 melanoma 106% | EKVX NSCLC 96.1% | SN12C renal 90.6% | UO-31 renal 91% | TK-10 renal 116% | ACHN renal 101% | CAKI-1 renal 87.5% | CCRF-CEM leukemia 111% | MOLT-4 leukemia 132%

O=C(CCc1nnc2sc(-c3ccccc3)nn12)c1nc2ccccc2[nH]1
inactive: SK-MEL-2 melanoma 104% | EKVX NSCLC 99.5% | SN12C renal 86.6% | UO-31 renal 77.5% | TK-10 renal 108% | ACHN renal 101% | A498 renal 80.4% | MOLT-4 leukemia 78.4%

CCCCC(O)Cn1ncc(C(=O)OCC)c1NC(=O)NCc1ccccc1C(F)(F)F (configuration not stated)
inactive: SK-MEL-2 melanoma 104% | EKVX NSCLC 101% | SN12C renal 99.7% | UO-31 renal 82.6% | TK-10 renal 96.3% | ACHN renal 97.4% | CAKI-1 renal 84.2% | CCRF-CEM leukemia 104% | MOLT-4 leukemia 93.9%

CN1CCN(c2ccc3nc(-c4ccc5nc(-c6ccc(C(F)(F)F)cc6)[nH]c5c4)[nH]c3c2)CC1
inactive: SK-MEL-2 melanoma 103% | EKVX NSCLC 81.6% | SN12C renal 80.3% | UO-31 renal 105% | TK-10 renal 101% | ACHN renal 55.6% | CAKI-1 renal 43% | CCRF-CEM leukemia 21.2% | MOLT-4 leukemia 47.2%

Cc1cccc2c(=O)c3c(sc12)c(NCCCN)nc1ccccc13
active: ACHN renal -82.9% | CAKI-1 renal 4.76% | CCRF-CEM leukemia 2.89% | MOLT-4 leukemia -18.3%
inactive: SK-MEL-2 melanoma 89.2% | EKVX NSCLC 40.6% | SN12C renal 22.1% | UO-31 renal 19.6% | TK-10 renal 29%

CC(C)NCC(O)COc1ccc(CCOCC2CC2)cc1 (configuration not stated)
inactive: SK-MEL-2 melanoma 109% | EKVX NSCLC 98.4% | SN12C renal 96.9% | UO-31 renal 76.9% | TK-10 renal 111% | ACHN renal 109% | A498 renal 90.7% | CCRF-CEM leukemia 93.8% | MOLT-4 leukemia 88.3%

O=C1CCC(N2C(=O)c3cccc(NCCOCCOCCNC(=O)c4cc5c(o4)C(=O)c4ccccc4C5=O)c3C2=O)C(=O)N1 (configuration not stated)
active: SK-MEL-2 melanoma -27.8% | SN12C renal -90.6% | MOLT-4 leukemia 6.06%
inactive: EKVX NSCLC 55.9% | UO-31 renal 51% | TK-10 renal 36.1% | ACHN renal 41.9% | CAKI-1 renal 22% | CCRF-CEM leukemia 14.5%

COc1ccc(NS(=O)(=O)c2ccc(-c3cnc(C4CC4)o3)cc2)cc1
inactive: SK-MEL-2 melanoma 46.6% | EKVX NSCLC 69.9% | SN12C renal 81.5% | UO-31 renal 69.8% | TK-10 renal 79.8% | ACHN renal 80.6% | CAKI-1 renal 48.3% | MOLT-4 leukemia 48.6%

COc1ccc(C2=NOC(CC(=O)N(CCO)CCO)C2)cc1OC1CCCC1 (configuration not stated)
inactive: SK-MEL-2 melanoma 106% | EKVX NSCLC 91.5% | SN12C renal 104% | UO-31 renal 88.3% | TK-10 renal 98.9% | ACHN renal 104% | CAKI-1 renal 99.5% | MOLT-4 leukemia 125%

COc1ccc(/C=C2\SC(=O)N(CN3CCN(c4cc5c(cc4F)c(=O)c(C(=O)O)cn5C4CC4)CC3)C2=O)cc1
inactive: SK-MEL-2 melanoma 101% | EKVX NSCLC 97.4% | SN12C renal 108% | UO-31 renal 80.2% | TK-10 renal 104% | ACHN renal 111% | CAKI-1 renal 94.1% | CCRF-CEM leukemia 111% | MOLT-4 leukemia 116%

Nc1cccc2c(=S)c3ccccc3[nH]c12
inactive: SK-MEL-2 melanoma 87.5% | EKVX NSCLC 93.6% | SN12C renal 90.6% | UO-31 renal 56.4% | TK-10 renal 192% | ACHN renal 92.7% | A498 renal 64.5% | CCRF-CEM leukemia 100% | MOLT-4 leukemia 104%

CCCCCCCCCCCCCCn1c2ccccc2c2c3c(c4c5cc(OC)ccc5oc4c21)C(=O)NC3=O
inactive: SK-MEL-2 melanoma 113% | EKVX NSCLC 105% | SN12C renal 101% | UO-31 renal 88.5% | TK-10 renal 109% | ACHN renal 103% | CAKI-1 renal 93.2% | CCRF-CEM leukemia 103% | MOLT-4 leukemia 123%

NC(=O)c1cccc(-n2ccc3cc(NC(=O)Nc4ccc(Cl)c(Cl)c4)ccc32)n1
inactive: SK-MEL-2 melanoma 88.3% | EKVX NSCLC 68.3% | SN12C renal 86.8% | UO-31 renal 95.5% | TK-10 renal 80.7% | ACHN renal 74.5% | CAKI-1 renal 57.6% | CCRF-CEM leukemia 59.2% | MOLT-4 leukemia 50.7%

Clc1ccc(C2=Nc3cccc4cccc(c34)N2)cc1Cl
inactive: SK-MEL-2 melanoma 96.2% | EKVX NSCLC 91.1% | SN12C renal 110% | UO-31 renal 72.3% | TK-10 renal 97.9% | ACHN renal 94.7% | CCRF-CEM leukemia 67.4%

O=c1oc2ccccc2cc1-c1csc(N=Nc2c(O)[nH]c3ccc(Br)cc23)n1
inactive: SK-MEL-2 melanoma 107% | EKVX NSCLC 95.8% | SN12C renal 98.7% | UO-31 renal 86.3% | TK-10 renal 111% | ACHN renal 97.9% | CAKI-1 renal 93.4% | CCRF-CEM leukemia 97.2% | MOLT-4 leukemia 120%

COc1ccc(OC)c(/C=C2\Oc3cc(O)ccc3C2=O)c1
inactive: SK-MEL-2 melanoma 98.6% | EKVX NSCLC 91.4% | SN12C renal 85.8% | UO-31 renal 60.3% | TK-10 renal 103% | ACHN renal 68.3% | CAKI-1 renal 93.7% | CCRF-CEM leukemia 96.1% | MOLT-4 leukemia 100%

NS(=O)(=O)c1ccc(C(=O)N/N=C(\CS(=O)(=O)c2ccccc2)c2cc3cc(Br)ccc3o2)cc1
inactive: SK-MEL-2 melanoma 100% | EKVX NSCLC 103% | SN12C renal 89% | UO-31 renal 101% | TK-10 renal 107% | ACHN renal 99.3% | CAKI-1 renal 89.9% | MOLT-4 leukemia 137%

Cc1c(C(=O)Nc2nc(-c3ccccc3)cs2)nnn1-c1ccccc1Br
inactive: SK-MEL-2 melanoma 40.1% [50 µM] | EKVX NSCLC 30.7% [50 µM] | SN12C renal 50.9% [50 µM] | UO-31 renal 41.7% [50 µM] | ACHN renal 41.9% [50 µM] | CAKI-1 renal 33.7% [50 µM] | A498 renal 50.5% [50 µM] | CCRF-CEM leukemia 41.1% [50 µM] | MOLT-4 leukemia 17% [50 µM]

COc1cc2cc(Oc3ccc(NC(=O)Nc4cccc(C(F)(F)F)c4)cc3)c(C)nc2cc1OCCN1CCCCC1
active: SK-MEL-2 melanoma -65.9% | SN12C renal -88.9% | UO-31 renal -92.1% | ACHN renal -73.3% | CAKI-1 renal -77.7% | CCRF-CEM leukemia 1.49% | MOLT-4 leukemia -54.9%
inactive: EKVX NSCLC 27.5% | A498 renal 51%

COc1ccc(-c2nc3sc(C)cn3c2/C=C/C(=O)c2cc(OC)c(OC)c(OC)c2)cc1
inactive: SK-MEL-2 melanoma 63% | EKVX NSCLC 34% | SN12C renal 59.5% | UO-31 renal 31.6% | TK-10 renal 96.9% | CAKI-1 renal 76.7% | A498 renal 52.5% | CCRF-CEM leukemia 37.4% | MOLT-4 leukemia 12.2%

COc1ccc(/C=C(\C#N)c2cc3ccccc3n2C)cc1
inactive: SK-MEL-2 melanoma 67% | EKVX NSCLC 39.1% | SN12C renal 44.7% | UO-31 renal 48.5% | ACHN renal 45.5% | CCRF-CEM leukemia 18.3% | MOLT-4 leukemia 17.4%
active: A498 renal -12.9%
